# Test results as given in the supplement of paper PMC8728848.
# The sample as a whole holds a higher share of the strongest signals than the screen did.
# Experiments:
# Assay in all cases: glycan array binding signal (z-score within array); higher = stronger binding
# Settings in all cases: glycan notation: IUPAC condensed, linker removed
# [1] = target: Glc(a1-6)Glc(a1-6)Glc
# In short: (§1)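 Glycan array data came from 3228 arrays in the Consortium for Functional Glycomics database, and only arrays with an available protein sequence were kept. Glycan names were put into IUPAC-condensed notation, and columns mapping to the same glycan were averaged. The binding signal is a within-array Z-score, averaged across arrays of one protein sequence run at different concentrations or buffers and across linkers. A negative Z-score can be read as non-binding.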
# [2] = target: GlcNAc(a1-4)Gal(b1-4)GalNAc
# In short: as §1
# [3] = target: GlcNAc(b1-2)[GlcNAc(b1-6)]Man(a1-6)[GlcNAc(b1-4)][GlcNAc(b1-2)Man(a1-3)]Man(b1-4)GlcNAc(b1-4)GlcNAc
# In short: as §1
# [4] = target: GlcNAc(b1-3)Gal(b1-4)GlcNAc(b1-3)Gal(b1-4)GlcNAc(b1-2)Man(a1-3)[GlcNAc(b1-3)Gal(b1-4)GlcNAc(b1-3)Gal(b1-4)GlcNAc(b1-2)Man(a1-6)]Man(b1-4)GlcNAc(b1-4)GlcNAc
# In short: as §1
# [5] = target: GlcNAc(b1-3)Gal(b1-4)GlcNAc(b1-3)Gal(b1-4)GlcNAc(b1-3)Gal(b1-4)GlcNAc(b1-2)[GlcNAc(b1-3)Gal(b1-4)GlcNAc(b1-3)Gal(b1-4)GlcNAc(b1-3)Gal(b1-4)GlcNAc(b1-6)]Man(a1-6)[GlcNAc(b1-3)Gal(b1-4)GlcNAc(b1-3)Gal(b1-4)GlcNAc(b1-3)Gal(b1-4)GlcNAc(b1-2)Man(a1-3)]Man(b1-4)GlcNAc(b1-4)[Fuc(a1-6)]GlcNAc
# In short: as §1
# [6] = target: GlcNAc(b1-4)[GlcNAc(b1-6)]GalNAc
# In short: as §1
# [7] = target: Kdn(a2-3)Gal(b1-3)GlcNAc
# In short: as §1
# [8] = target: Man(a1-2)Man(a1-3)[Man(a1-2)Man(a1-6)]Man(a1-6)[Man(a1-2)Man(a1-2)Man(a1-3)]Man
# In short: as §1
# [9] = target: Man(a1-2)Man(a1-6)[Man(a1-3)]Man(a1-6)[Man(a1-2)Man(a1-2)Man(a1-3)]Man
# In short: as §1
# [10] = target: Neu5Ac(a2-3)Gal(b1-4)GlcNAc(b1-3)Gal(b1-3)GlcNAc
# In short: as §1
# [11] = target: Neu5Ac(a2-3)Gal(b1-4)GlcNAc(b1-3)Gal(b1-4)GlcNAc
# In short: as §1
# [12] = target: Neu5Ac(a2-3)Gal(b1-4)GlcNAc(b1-3)Gal(b1-4)GlcNAc(b1-3)GalNAc
# In short: as §1
# [13] = target: Neu5Ac(a2-3)GalNAc
# In short: as §1
# [14] = target: Neu5Ac(a2-3)[GalNAc(b1-4)]Gal(b1-4)GlcNAc(b1-3)GalNAc
# In short: as §1
# [15] = target: Neu5Ac(a2-3)[Neu5Ac(a2-6)]GalNAc
# In short: as §1
# [16] = target: Neu5Ac(a2-6)Gal(b1-4)Glc
# In short: as §1
# [17] = target: Neu5Ac(a2-6)Gal(b1-4)GlcNAc(b1-2)Man(a1-6)Man(b1-4)GlcNAc(b1-4)GlcNAc
# In short: as §1
# [18] = target: Neu5Ac(a2-6)Gal(b1-4)GlcNAc(b1-2)Man(a1-6)[Gal(b1-4)GlcNAc(b1-2)Man(a1-3)]Man(b1-4)GlcNAc(b1-4)GlcNAc
# In short: as §1
# [19] = target: Neu5Ac(a2-6)Gal(b1-4)GlcNAc(b1-3)Gal(b1-4)GlcNAc(b1-2)Man(a1-3)[Neu5Ac(a2-6)Gal(b1-4)GlcNAc(b1-3)Gal(b1-4)GlcNAc(b1-2)Man(a1-6)]GalNAc
# In short: as §1
# [20] = target: Neu5Ac(a2-6)Gal(b1-4)GlcNAc(b1-3)Gal(b1-4)GlcNAc(b1-3)Gal(b1-4)GlcNAc
# In short: as §1
# [21] = target: Neu5Ac(a2-6)Gal(b1-4)GlcNAc(b1-3)Gal(b1-4)GlcNAc(b1-3)Gal(b1-4)GlcNAc(b1-2)Man(a1-3)[Neu5Ac(a2-6)Gal(b1-4)GlcNAc(b1-3)Gal(b1-4)GlcNAc(b1-3)Gal(b1-4)GlcNAc(b1-2)Man(a1-6)]GalNAc
# In short: as §1
# [22] = target: Neu5Ac(a2-6)Gal(b1-4)GlcNAc(b1-3)Gal(b1-4)GlcNAc(b1-6)[Gal(b1-3)]GalNAc
# In short: as §1
# [23] = target: Neu5Ac(a2-8)Neu5Ac(a2-3)Gal(b1-3)GalNAc(b1-4)[Neu5Ac(a2-3)]Gal(b1-4)Glc
# In short: as §1
# [24] = target: Neu5Ac(a2-8)Neu5Ac(a2-8)Neu5Ac
# In short: as §1
# [25] = target: Neu5Ac(a2-8)Neu5Gc(a2-3)Gal(b1-4)GlcNAc
# In short: as §1
# [26] = target: Neu5Gc(a2-8)Neu5Gc(a2-3)Gal(b1-4)GlcNAc
# In short: as §1
# [27] = target: Neu5Gc(a2-8)Neu5Gc(a2-3)Gal(b1-4)GlcNAc(b1-3)Gal(b1-4)GlcNAc
# In short: as §1
binder,measurement,setting,value
PX14375A-pdi-503-28-503 (Parabacteroides distasonis) (protein) PLGSPEAGDISEERQAFLRLTAVYSVMKDFRYTWSMQCFGDVLSNDATYSGSSNDAQTFTLLENYQYQADHTEILNKYRYSYQCINKANLFIRDMEMADDALFSKYDKEQMIGEAKFIRAYTYFELVKTFGGVPCYTGVLDLDHERLGRASVEEIYSVIEQDLNDAVSVLPKKSEVANYESSYAGRITKGAAIAMQTRIYLYEKKYDEVKKAFEKFQNECGGEYSLVAPEDYTWQFSLDGEHCSSSILEVNMYNSSTQSSYNVNNGNRHVLMSMPRNMTIGFGCAQPTQALADAYDAEGDVIRKKTTLLSTEEAIEIETAAKGDVAPVTDDRTGWYNRKLYLAPGQREENRGNNQPTNLRLIRLAEVYLNYAEACYFSGDIANAQKYLNEVRSHVNLAPKNHTGSQLFEDIMNERHLEFGMEGFRFFDVVRVGWGEKVFNGTKKAEFGAKTPFSAGAEVLPIPQTEIDISDGLITN,glycan array binding signal (z-score),[1],-0.184
same,glycan array binding signal (z-score),[2],0.594
same,glycan array binding signal (z-score),[3],-0.508
same,glycan array binding signal (z-score),[4],1.59
same,glycan array binding signal (z-score),[5],0.489
same,glycan array binding signal (z-score),[6],2.82
same,glycan array binding signal (z-score),[7],-0.519
same,glycan array binding signal (z-score),[8],1.42
same,glycan array binding signal (z-score),[9],-0.437
same,glycan array binding signal (z-score),[10],-0.225
same,glycan array binding signal (z-score),[11],0.104
same,glycan array binding signal (z-score),[12],-0.442
same,glycan array binding signal (z-score),[13],-0.004
same,glycan array binding signal (z-score),[14],-1.13
same,glycan array binding signal (z-score),[15],0.006
same,glycan array binding signal (z-score),[16],-0.412
same,glycan array binding signal (z-score),[17],-0.882
same,glycan array binding signal (z-score),[18],-0.819
same,glycan array binding signal (z-score),[19],0.642
same,glycan array binding signal (z-score),[20],0.319
same,glycan array binding signal (z-score),[21],1.64
same,glycan array binding signal (z-score),[22],-0.493
same,glycan array binding signal (z-score),[23],-0.127
same,glycan array binding signal (z-score),[24],-0.278
same,glycan array binding signal (z-score),[25],13.2
same,glycan array binding signal (z-score),[26],-0.736
same,glycan array binding signal (z-score),[27],-0.755
